High-throughput results as filed in PubChem.
RBX1-CUL1 inh – human ROC1-CUL1 E3 ligase inhibition | in vitro K48 di-Ub FRET, acceptor:donor ratio, 45 min | inhibition, % at 10 µM | 140,000 tested, 0.6% active | AID 1347404; in the data active = inhibition above about 25%
Starred values were filed as active, the others as inactive. Shown is part of a subset that was picked to be rich in hits.

Cc1c(Cl)cccc1Nc1nc(N)nc(CSc2ncccn2)n1 was read as RBX1-CUL1 inh 4.
`Cc1cc(C(F)(F)F)n2nc(N)c(N=Nc3ccccc3)c2n1` gave RBX1-CUL1 inh 0.
COC(=O)c1csc([N+](=O)[O-])c1SC(C)=O was read as RBX1-CUL1 inh 77*.
`CSc1nc(-c2ccc(Cl)cc2)c(C#N)c(=O)[nH]1` gave RBX1-CUL1 inh 9.
`O=C(c1ccc2scnc2c1)N1CCCC(c2cc(=O)[nH]cn2)C1` (configuration not stated) gave RBX1-CUL1 inh 1.
`CCN(C(N)=S)c1ccccc1` gave RBX1-CUL1 inh -8.
Screening O=C(NCCC1=CCCCC1)c1ccccc1Cl returned RBX1-CUL1 inh 1.
Nc1nc(N)c2c(F)cccc2n1 was read as RBX1-CUL1 inh 13.
`CCOc1ccccc1N1CCN(C(=O)/C=C/c2ccc(Cl)cc2Cl)CC1` gave RBX1-CUL1 inh 0.
Screening CCc1ccc(-n2c(=O)c3cccnc3n2CC(=O)Nc2ccccc2C(F)(F)F)cc1 returned RBX1-CUL1 inh 0.
CC1C(=NC(=O)CSc2nnc(Cc3ccccc3)o2)C(=O)N(c2ccccc2)N1C (configuration not stated) was read as RBX1-CUL1 inh -1.
`CC(=O)Oc1c(C)c(=O)n(C)c2ccccc12` gave RBX1-CUL1 inh -4.
Screening O=C(O)CN1C(=O)/C(=C\c2ccccc2Sc2ccc(Cl)cc2)SC1=S returned RBX1-CUL1 inh 103*.
`Cc1ccc(C2=NC(=O)/C(=C/c3sccc3C)S2)cc1` gave RBX1-CUL1 inh 3.
`O=C1CC(c2ccc(F)cc2)Cc2c1cnn2-c1nc2ccccc2[nH]1` (configuration not stated) gave RBX1-CUL1 inh 13.
Screening COc1ccc(N=Cc2cc3c(cc2O)OC(=N)C(C#N)C3c2cccc(F)c2)cc1 (configuration not stated) returned RBX1-CUL1 inh -3.
`CCOc1cc(/C=C2\C(=O)NN(c3ccc(Cl)cc3)C2=O)c(Br)c(Br)c1O` gave RBX1-CUL1 inh 73*.
COc1cc(CNc2ccc(N3CCCCC3)cc2)cc(Cl)c1OCc1cccs1 was read as RBX1-CUL1 inh -1.
`Cc1cccc(OCC(=O)NNc2ccc([N+](=O)[O-])cc2[N+](=O)[O-])c1` gave RBX1-CUL1 inh 30*.
Screening CC1CC(=O)C2=C(C1)OC(=N)C(C#N)C2c1ccc(F)cc1 (configuration not stated) returned RBX1-CUL1 inh 8.
For Cc1cccc(-n2ncc(C(=O)N3CCOCC3)c2C2CCN(C(=O)OC(C)(C)C)CC2)c1 the results were RBX1-CUL1 inh 11.
Screening COc1cc(/C=C2/C(=O)NN(c3ccc(I)cc3)C2=O)cc(Br)c1OC(C)=O returned RBX1-CUL1 inh 3.
For COc1cc2oc(=O)cc(C)c2c(OC)c1OC(C)=O the results were RBX1-CUL1 inh 1.
Screening O=C1Nc2ccc(Br)cc2/C1=C\c1nc2ccccc2c(=O)n1-c1cccc(C(=O)O)c1 returned RBX1-CUL1 inh 32*.
`CC1CCc2noc(NC(=O)c3ccccc3[N+](=O)[O-])c2C1` (configuration not stated) gave RBX1-CUL1 inh -7.
CC12CN3CC(C)(CN(C1)C3c1ccccc1Cl)C2O (configuration not stated) was read as RBX1-CUL1 inh -3.
For CC1=NOC(=O)/C1=C\c1ccc(-c2cc(Cl)ccc2Cl)o1 the results were RBX1-CUL1 inh 97*.
Screening Cc1ccc(C(=O)c2coc3ccc(O)c(Cl)c23)cc1 returned RBX1-CUL1 inh 0.
O=C1Nc2ccccc2C(=O)C1N1CCOCC1 (configuration not stated) was read as RBX1-CUL1 inh 0.
For COc1cccc(/C=C/c2onc(C)c2S(=O)(=O)N2CCC(C(=O)N3CCCCC3)CC2)c1 the results were RBX1-CUL1 inh 1.
CC1=NN(c2ccccc2)C(=O)/C1=C/c1ccccc1OCc1ccc(C(=O)O)cc1 was read as RBX1-CUL1 inh 51*.
Screening COCCCNc1nc2c(c(=O)n(C)c(=O)n2C)n1Cc1ccccc1 returned RBX1-CUL1 inh 0.
For Cn1ccnc1Sc1ccc([N+](=O)[O-])c(Sc2nccn2C)n1 the results were RBX1-CUL1 inh 3.
Screening CCOc1c(Cl)cc(C(=O)Nc2ccccc2C(F)(F)F)cc1Cl returned RBX1-CUL1 inh 3.
For CC(C)c1cc(/C=C2\OC(=O)c3ccccc32)cc(C(C)C)c1O the results were RBX1-CUL1 inh -9.
For N=C1/C(=C/c2cccc(Br)c2)C(=O)N=C2SC(C(F)(F)F)=NN12 the results were RBX1-CUL1 inh -2.
For CC1=C(C#N)C(=O)N(CC(C)C)C(=O)/C1=C/c1ccc(-c2ccc(Cl)cc2)o1 the results were RBX1-CUL1 inh 0.
Screening Cc1nonc1C(=O)N=Nc1c2ccccc2c2nc3no[nH]c3nc12 returned RBX1-CUL1 inh 45*.
For C#CCOc1ccc(/C=C2\C(=O)N(c3ccc(S(N)(=O)=O)cc3)N=C2C(F)(F)F)cc1OCC the results were RBX1-CUL1 inh -1.
`S=C(NC(=NC=C(Cl)Cl)c1ccccc1)Nc1ccc(Cl)cc1` gave RBX1-CUL1 inh 9.
Screening CCCNC(=O)C1CCN(c2ncnc3c2nc2n3CCCCC2)CC1 returned RBX1-CUL1 inh -9.
O=C(NCCC1=CCCCC1)c1cc(-c2ccco2)nc2ccccc12 was read as RBX1-CUL1 inh 42*.
Cc1ccc(C(=O)c2ccc(F)c(F)c2)cc1 was read as RBX1-CUL1 inh 2.
O=C1NN(c2ccc(Cl)cc2)C(=O)/C1=C/c1cc(Br)cc([N+](=O)[O-])c1O was read as RBX1-CUL1 inh 85*.
Screening Nc1c(Br)ccc2nsnc12 returned RBX1-CUL1 inh 104*.
Screening O=C(O)c1ccc(-c2ccc(/C=c3/sc4n(c3=O)C(c3ccc(F)cc3)C3=C(N=4)c4ccccc4CC3)o2)cc1Cl (configuration not stated) returned RBX1-CUL1 inh 58*.
`Cc1cccc(OCC(=O)N/N=C/c2cccn2-c2ccc([N+](=O)[O-])cc2)c1` gave RBX1-CUL1 inh -3.
`CCN1C(=O)CC(CC(=O)N(C)Cc2nc3c(s2)CCCC3)(c2cccc(C(F)(F)F)c2)C1=O` (configuration not stated) gave RBX1-CUL1 inh -6.
Screening CCOC(=O)c1cccc(-n2c(C)cc(C=C3C(=O)N(C)C(=O)N(C)C3=O)c2C)c1 returned RBX1-CUL1 inh 4.
Screening COc1cc(CNc2ccc(N3CCCC3)cc2)cc(Cl)c1OCc1ccc(F)cc1 returned RBX1-CUL1 inh -12.
CCN1C(=O)/C(=C/c2cc(OC)c(OCC(=O)O)cc2Br)SC1=Nc1ccc(OC)cc1 was read as RBX1-CUL1 inh 7.
Screening O=C(CSc1nnc(-c2cccnc2)n1C1CCCCC1)Nc1ccc(Br)cc1 returned RBX1-CUL1 inh 5.
COCCN1C(=O)/C(=C/c2ccccc2OCc2cccc(C(=O)O)c2)SC1=Nc1ccccc1 was read as RBX1-CUL1 inh 68*.
Screening Cc1ccc(NC(=O)c2cccc(Cl)c2)cc1 returned RBX1-CUL1 inh -6.
`Cc1ccccc1N1C(=O)C(=Cc2ccc(N(C)C)cc2)C(=O)N(c2ccccc2C)C1=O` gave RBX1-CUL1 inh -4.
For Cc1nnc(SCC2=NC(=NC(N)=Nc3ccccc3)NC(=O)C2)s1 the results were RBX1-CUL1 inh 6.
CC1(C)CC(=O)C(C(c2ccccc2OC(=O)c2ccccc2)C2C(=O)CC(C)(C)CC2=O)C(=O)C1 was read as RBX1-CUL1 inh -11.
Cc1ccc(N2NC(=O)/C(=C/c3ccc(-c4ccccc4F)o3)C2=O)cc1C was read as RBX1-CUL1 inh -2.
`Cc1cccc(/C=C2/SC(=O)N(Cc3ccccc3C#N)C2=O)n1` gave RBX1-CUL1 inh -1.
Screening COC(=O)C1C(=N)OC2=C(C(=O)CC(C)(C)C2)C1c1ccccc1 (configuration not stated) returned RBX1-CUL1 inh -10.
`Cc1cc2c(n1Cc1ccccc1)C(=O)c1ccccc1-2` gave RBX1-CUL1 inh 7.
